High-throughput results (PubChem)
This is one part of a sample in which hits are shown more often than they occur.
TDP1 cell CPT – DT40-hTDP1 cell growth loss with CPT; 420,000 compounds, 12% hits; Potency, µM (top dose mostly 46.2 µM), for the others: at the top dose activity change, negative = growth inhibition, hits mostly inhibitors; chicken DT40 Tdp1-/-;hTDP1 cells + 20 nM CPT, ATP luminescence, 48 h; further: potency means the concentration at half of the fitted maximal effect; nearly all actives have a fitted effect of over 55% in size
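Cell growth measured by CellTiter-Glo luminescence after a minimum 48 h, 37 C compound exposure with 20 nM CPT in Tdp1-knockout DT40 cells stably expressing hTDP1, seeded 400/well; qHTS titration format.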
HT1080-NT tox – kills 2HG-producing HT-1080-NT fibrosarcoma cells | HT-1080-NT fibrosarcoma viability, CellTiter-Glo ATP luminescence, 48 h | Potency, µM (series often up to 46.1 µM), for the others: at the highest dose activity, negative = less viability, most hits filed as cytotoxic | 360,000 compounds, 1.6% hits;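 further: NT is the 2HG producing partner of a matched IDH1 knockdown line; potency means the concentration at half of the fitted maximal effect; 0% = DMSO-treated cells and -100% = media-only wells without cells; nearly all actives have a fitted effect of over 55% in size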
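HT-1080-NT fibrosarcoma cells (2HG-overproducing), 750 cells/well in RPMI with 5% FBS, dosed after 2 h and incubated 48 h at 37C. CellTiter-Glo luminescence normalized to DMSO and no-cell wells; concentration-response curves fitted and classed.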
IL1B secr inh – inflammasome signaling inhibition, IL-1 beta readout | 360,000 compounds, 4.7% hits | THP-1 LPS/ATP IL-1B secretion, AlphaLISA, 16 h; active compounds read low | AID 743279 | activity change, % at 57.5 µM; in the data active means activity change below about -50%; inconclusive means mostly about -30% to -49%
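Secreted IL-1B measured by AlphaLISA bead assay after 16 h compound exposure of THP-1 cells; compounds (final up to 57.5 uM) added 1 h before LPS (250 ng/mL) and ATP (1.25 mM) stimulation; lower signal means less secretion.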
HT1080 IDH1KD tx – kills HT-1080 cells with IDH1 knockdown. HT-1080 IDH1 knockdown viability, ATP luminescence, 48 h. Potency, µM (series often up to 46.1 µM), for inactives: at the top dose activity, negative = toxicity, actives largely listed as cytotoxic. 360,000 compounds, 2% hits. AID 686971;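 further: potency means the concentration at half of the fitted maximal effect; 0% = DMSO wells and -100% = cell-free medium wells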
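% activity derives from luminescence (CellTiter-Glo), normalised to DMSO and no-cell wells. HT-1080-IDH1KD cells, 750/well, had 48 h compound exposure at 37 °C.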
DT40 TDP1 no CPT – qHTS for Inhibitors of human tyrosyl-DNA phosphodiesterase 1 (TDP1): qHTS in cells in absence of CPT | 420,000 compounds, 15% hits | Potency, µM (titrated, usually from 46.2 µM), inactives show at the highest dose activity change, negative = growth inhibition, usual class: inhibitors | DT40 Tdp1-/- hTDP1 cells, no CPT, ATP luminescence, 48 h; further: potency means the concentration at half of the fitted maximal effect; nearly all actives have a fitted effect of over 55% in size
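Seeded 400 DT40-hTDP1 cells/well (vehicle DMSO, no 20 nM CPT); pinned compounds; ≥48 hr at 37 °C; CellTiter-Glo luminescence as viability measure.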
ALOX12 inh – ALOX12 (human) lipoxygenase inhibition | P18054 | purified 12hLO, xylenol orange hydroperoxide absorbance | Potency, µM (titrated, usually from 108 µM), inactives show top-dose activity change, negative = inhibition, most hits filed as inhibitors | 580,000 compounds, 1.1% hits | AID 1671190; further: potency means the concentration at half of the fitted maximal effect
Target sequence (P18054 whole entry, looked up): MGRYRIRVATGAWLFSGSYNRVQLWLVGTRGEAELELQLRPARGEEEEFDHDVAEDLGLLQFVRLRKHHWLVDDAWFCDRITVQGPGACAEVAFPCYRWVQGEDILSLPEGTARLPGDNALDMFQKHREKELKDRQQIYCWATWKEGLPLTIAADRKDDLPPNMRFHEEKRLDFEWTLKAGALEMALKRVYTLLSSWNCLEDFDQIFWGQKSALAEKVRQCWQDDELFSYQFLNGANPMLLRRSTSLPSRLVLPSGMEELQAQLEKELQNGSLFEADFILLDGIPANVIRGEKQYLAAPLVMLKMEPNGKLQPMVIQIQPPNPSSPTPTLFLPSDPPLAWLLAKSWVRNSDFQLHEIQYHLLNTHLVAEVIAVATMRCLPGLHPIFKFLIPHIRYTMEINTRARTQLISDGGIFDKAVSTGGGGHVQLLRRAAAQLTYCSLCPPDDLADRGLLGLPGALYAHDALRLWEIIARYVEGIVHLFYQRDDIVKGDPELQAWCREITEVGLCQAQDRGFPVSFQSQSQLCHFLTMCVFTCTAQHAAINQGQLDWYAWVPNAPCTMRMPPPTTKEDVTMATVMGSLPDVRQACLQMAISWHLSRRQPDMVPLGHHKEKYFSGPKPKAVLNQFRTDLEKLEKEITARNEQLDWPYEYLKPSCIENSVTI
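Purified human 12hLO (150 nM final) in 25 mM Hepes, 0.01% Triton X-100, pH 7.0 was preincubated 15 min at room temperature with compound. Then 40 uM arachidonic acid was added, 30 min. Hydroperoxide was read by Fe-XO absorbance ratio 573/405 nm.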
* hit, by the source's call; ? = inconclusive; . = no result given; ! = not confirmed by another sample. Unless noted, the call rests on the fitted dose curve; in most records, active means well fitted curve in the direction sought with a large enough effect; inconclusive means small, poorly fitted or top-dose-only effect, or another doubt; inactive means no such curve, though single readings can be large; an effect the other way counts as inactive or inconclusive. Unless noted, on the % scale 0 is the no-effect control and ±100 the full control effect.

SMILES | TDP1 cell CPT | HT1080-NT tox | IL1B secr inh | HT1080 IDH1KD tx | DT40 TDP1 no CPT | ALOX12 inh
CC(Oc1ccc(Br)cc1)C(=O)Nc1cc(Cl)ccc1N1CCN(C)CC1 (stereo not drawn) | ? | 13µM* | -86* | 21µM* | ? | ?
NC(=O)c1ccccc1NC(=O)c1ccccc1-c1ccccc1 | . | . | . | . | . | 2%
CN(Cc1ccccc1)CC1(O)CCCN(CCCc2ccccc2)C1=O (stereo not drawn) | . | . | . | . | . | 88%
COc1ccc(C2=NN(C(=O)c3ccccc3)C(c3ccccc3)C2)c(O)c1 (stereo not drawn) | ? | -17% | -2 | -9% | 18µM* | 0%
OC1C(O)C(O)C(O)C(O)C1O (stereo not drawn) | 15µM*! | ? | 11 | 5% | ? | 2%
O=C(Nc1ccccc1Cl)C1CCCN(c2ncnc3c2nc2n3CCCCC2)C1 (stereo not drawn) | ? | -23% | -63* | -10% | 15µM* | 5%
O=C(NNc1nc(Nc2ccccc2)nc(N2CCOCC2)n1)Nc1ccc(Cl)cc1 | 21µM* | ? | 21 | ? | ? | -11%
Cc1cc(C)cc(-n2c(C)cc(/C=N/NC(=O)c3ccncc3)c2C)c1 | -6% | -30% | 2 | -19% | -22% | 32%
Cc1ccc(-c2nn(-c3ccccc3)cc2C(=O)N2CCN(c3ccccn3)CC2)cc1 | ? | ? | ? | ? | 29µM* | -5%
O=C(NC(NC(=S)Nc1ccc(Cl)c(Cl)c1)C(Cl)(Cl)Cl)c1ccco1 (stereo not drawn) | 21µM* | ? | -63* | ? | 18µM* | 2.8µM*
Cc1noc(C)c1S(=O)(=O)Nc1ccc(C(=O)Nc2ccc(C(C)C)cc2)cc1 | 12µM* | . | . | . | 9.2µM* | -19%
CCCC(C)Nc1oc(-c2ccc(Cl)cc2)nc1C#N (stereo not drawn) | . | . | . | . | . | -4%
COc1cccc2c(Nc3ccccc3C)cc(C)nc12 | 18µM* | ? | -101* | ? | 13µM* | 0%
COc1ccc(NC(=O)CN(C)C(=O)c2ccc3[nH]c4c(c3c2)CC(C)CC4)cc1 (stereo not drawn) | -19% | -29% | ? | -27% | 23µM* | ?
CCCn1cnc2nc(CSc3ccccc3NC(=O)c3cccc(Cl)c3)cc(=O)n21 | . | . | . | . | . | 0%
CN(C)S(=O)(=O)c1cccc(NC(=O)CSc2ncnc3ccccc23)c1 | 21µM* | -3% | -100* | -11% | 18µM* | 19%
COCc1cc(=O)[nH]c(SCCS(=O)(=O)c2ccc(Cl)cc2Cl)n1 | 21µM* | -2% | -28 | -6% | ? | -97%
COc1ccc(Nc2c3c(nc4ccc(NC(=O)c5ccc(F)cc5)cc24)CCCC3)cc1OC | ? | . | . | . | ? | -23%
COCC1CN(C2CCC2)CC12CCN(C(=O)c1ccccc1OC)CC2 (stereo not drawn) | . | . | . | . | . | 56%
CCN1CCN(Cc2ccc(NC(=O)c3cc(NC(=O)c4cc(-c5ccc(OC)cc5)n[nH]4)cc(OC)c3)cc2C(F)(F)F)CC1 | ? | ? | 0 | ? | 4.6µM* | -7%
O=[N+]([O-])c1cc(C(F)(F)F)cc([N+](=O)[O-])c1NN=C1CCCCC1 | ? | -1% | -1 | 0% | 23µM* | ?
COc1cccc(/C=N/n2c(C3CCCCC3)n[nH]c2=S)c1OC | ? | 9% | 0 | 2% | -22% | 15%
O=C(NCCCNC(=O)c1c(F)cccc1F)c1c(F)cccc1F | -20% | -11% | 37 | 7% | 28% | 1%
COc1cc(/C=C(/C#N)c2ccc(Cl)cc2)ccc1OC(C)C | . | . | . | . | . | -2%
COc1ccc2c(CN3CCN(c4ccccc4OC)CC3)cc(=O)oc2c1 | ? | 1% | -8 | -5% | 15µM* | ?
SMILES | TDP1 cell CPT | HT1080-NT tox | IL1B secr inh | HT1080 IDH1KD tx | DT40 TDP1 no CPT | ALOX12 inh
O=C(O)c1ccc(CN2CCC3(CC2)CC(C(=O)O)N(C(=O)C2CC2)C3)cc1 (stereo not drawn) | . | . | . | . | . | 2%
CN1CCC(N(C)S(=O)(=O)c2ccc(Cl)cc2)CC1 | -1% | 8% | 26 | 3% | 18% | -4%
COc1ccc(F)c(CN2CCCC3(CCN(c4cc(C)nc(N)n4)C3)C2)c1 (stereo not drawn) | . | . | . | . | . | 33%
COc1ccc(/C=N/NC(=S)Nc2ccccc2)cc1COc1cccc(C)c1C | ? | 25% | 15 | 12% | ? | -23%
Cc1ccc(Nc2nc(N)nc(N)c2N=O)cc1C | ? | -2% | -14 | -9% | ? | .
CC(C)N1C(=O)S/C(=C/c2cccnc2)C1=O | -25% | 9% | -29 | 3% | -29% | -10%
Cc1ccc(NC(c2nnc(-c3ccccc3)o2)c2ccccc2F)c([N+](=O)[O-])c1 (stereo not drawn) | -23% | . | . | . | 23µM* | -9%
Cc1ccccc1CN1Cc2cccc3c2[C@H](C=CC3)CC1=O | 11µM* | . | . | . | 10µM* | .
COc1ccc(C2=NOC3(CCN(C(=O)c4ccccc4OC)C3)C2)cc1 (stereo not drawn) | . | . | . | . | . | 9%
O=C(NC1CCCCCC1)c1ccc(CS(=O)Cc2ccccc2Cl)o1 (stereo not drawn) | ? | -17% | -54* | -13% | ? | 0%
O=C(c1cccc(C(F)(F)F)c1)N1CCC(c2nn(-c3ccc(Cl)cc3)c(=O)[nH]2)CC1 | . | . | . | . | . | 10µM*
CC(C)NC(=O)N1CCN(C(=O)c2ccc(N(C)C)cc2)C[C@H]1C(=O)N[C@@H](CC1CCCCC1)C(N)=O | . | . | . | . | . | 17%
CCOC(=O)c1c(NC(=O)COc2ccccc2F)sc2c1CC(C)(C)NC2(C)C | 9.2µM* | 0% | -26 | 8% | 13µM* | -21%
O=C(COc1ccc(F)cc1)Nc1ccc2nc(SCc3ccccc3)sc2c1 | ? | . | . | . | ? | -8%
O=C(CSc1nc2ccccc2c(=O)n1-c1ccccc1Cl)Nc1cccc(S(=O)(=O)N2CCOCC2)c1 | 15µM* | -6% | -12 | -9% | ? | -7%
O=C1CCCN1CCCN1C(=O)[C@@H]2C[C@@H](O)CN2C2(CN(Cc3ccc(Cl)cc3)C2)C1=O | . | . | . | . | . | 3%
CCOc1cc(/C=C2\CCC/C(=C\c3cc(Cl)c(O)c(OCC)c3)C2=O)cc(Cl)c1O | ? | 7.3µM* | -100* | 5.8µM* | 6.5µM* | ?
CCCC1COC(Cn2cncn2)(c2ccc(C)cc2)O1 (stereo not drawn) | 23µM* | 0% | 9 | 10% | 11µM* | 19%
